# The panel holds about 79,000 compounds, 15% with a hit somewhere; the sample as a whole holds those more often. Unmarked numbers belong to inactive results. Active and inactive are the calls of the source. Rule as the data show it: active = growth inhibition above about 70%; inactive = the rest.
# Columns and labels:
# [1] = NCI Yeast Anticancer Drug Screen. Data for the rad50 strain (AID 155);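 also: 0% = growth of vehicle-only cultures of the same strain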; settings: S. cerevisiae rad50 strain growth inhibition, stronger effect = higher value
# Method in brief: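 DNA repair mutant yeast, compound exposure, growth read-out; inhibition is taken relative to vehicle.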
# [2] = NCI Yeast Anticancer Drug Screen. Data for the mec2-1 strain (AID 157); settings: S. cerevisiae mec2-1 strain, stronger effect = higher value
# Method in brief: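 Test agents were screened against the mec2-1 yeast strain, with defined DNA repair or cell cycle alteration. Growth was scored as inhibition against vehicle-only controls.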
# [3] = NCI Yeast Anticancer Drug Screen. Data for the sgs1 mgt1 strain (AID 161);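 also: 0% = growth of cultures given vehicle only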; settings: S. cerevisiae sgs1 mgt1 strain, stronger effect = higher value
# Method in brief: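 Mutant yeast exposed to compound; growth scored against vehicle-only wells.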
# [4] = NCI Yeast Anticancer Drug Screen. Data for the cln2 rad14 strain (AID 165);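 also: 0% = growth equal to vehicle treated cultures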; settings: S. cerevisiae cln2 rad14 strain, stronger effect = higher value
# Method in brief: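 Growth of compound-exposed yeast (cln2 rad14 genotype) measured and expressed as inhibition relative to vehicle.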
# [5] = NCI Yeast Anticancer Drug Screen. Data for the bub3 strain (AID 167); settings: S. cerevisiae bub3 mutant strain, stronger effect = higher value
# Method in brief: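 In this screen, a yeast mutant lacking normal mitotic checkpoint function is challenged with compound. Relative growth versus vehicle gives the inhibition value.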
# [6] = NCI Yeast Anticancer Drug Screen. Data for the mlh1 rad18 strain (AID 175); settings: S. cerevisiae mlh1 rad18 strain growth inhibition, stronger effect = higher value
# Method in brief: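 In this whole-cell yeast screen, a strain with altered DNA damage repair is challenged with compound, and its growth is measured against matched vehicle-treated controls.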
# [7] = at 5.0 µM (retest, dose inferred, filed as 0.5)
# [8] = at 50.0 µM (retest, dose inferred, filed as 5.0)
Structure (SMILES),"growth inhibition [1, 7]","growth inhibition [1, 8]",growth inhibition ([1]; at 50.0 µM),"growth inhibition [2, 7]","growth inhibition [2, 8]",growth inhibition ([2]; at 50.0 µM),"growth inhibition [3, 7]","growth inhibition [3, 8]",growth inhibition ([3]; at 50.0 µM),"growth inhibition [4, 7]","growth inhibition [4, 8]",growth inhibition ([4]; at 50.0 µM),"growth inhibition [5, 7]","growth inhibition [5, 8]",growth inhibition ([5]; at 50.0 µM),"growth inhibition [6, 7]","growth inhibition [6, 8]",growth inhibition ([6]; at 50.0 µM)
c1cc(NC2CCCCC2)ccc1CN1CCOCC1,57%,90% (active),55.3%,51%,73% (active),70.5% (active),80% (active),88% (active),70%,72% (active),87% (active),63.8%,80% (active),78% (active),68.2%,56%,82% (active),79% (active)
Cc1ccc(O)c2c(NCCCCCCNc3cc(C)[n+](C)c4c(C)ccc(O)c34)cc(C)[n+](C)c12,-1%,87% (active),89% (active),0%,76% (active),90.4% (active),-1%,71% (active),92.7% (active),5%,60%,72.7% (active),-6%,76% (active),77.5% (active),-2%,84% (active),90.2% (active)
CCCCCCCCCCCC(=O)OCC1OC(n2cc(F)c(=O)[nH]c2=O)C(N)C(O)C1O (stereo not given),34%,34%,90.2% (active),31%,31%,91% (active),10%,10%,89.1% (active),22%,22%,91.2% (active),-11%,-11%,90.3% (active),24%,24%,88.5% (active)
Cn1c(-c2ccc(/C=N/NC(N)=NCCCCCCN=C(N)N/N=C/c3ccc(-c4c[n+]5ccccc5n4C)cc3)cc2)c[n+]2ccccc12,97% (active),98% (active),98.2% (active),97% (active),98% (active),96.8% (active),97% (active),98% (active),97.2% (active),95% (active),98% (active),89.3% (active),97% (active),99% (active),97.3% (active),97% (active),98% (active),97.7% (active)
C/C=C(\C)C(=O)OC1C(C)C2(O)C(C=C(CO)CC3(O)C(=O)C(C)=CC32)C2C(C)(C)C12OC(=O)CCCCCCCCC (stereo not given),0%,85% (active),79% (active),-3%,90% (active),84.1% (active),-15%,89% (active),83.4% (active),24%,86% (active),75.7% (active),33%,89% (active),80.9% (active),22%,86% (active),81.6% (active)
Nc1c(-c2c(Cl)cccc2Cl)[n+]([O-])c2ccccc2[n+]1[O-],26%,99% (active),75% (active),29%,99% (active),38.9%,44%,100% (active),74.7% (active),28%,99% (active),69.3%,45%,99% (active),66.8%,72% (active),99% (active),88.8% (active)
CC(=O)c1cc(-c2ccc(C)cc2)nc2c(C)cc(C)cc12,5%,15%,32.9%,5%,33%,60.5%,6%,32%,-9.2%,1%,41%,76.8% (active),10%,40%,95.2% (active),27%,41%,94.2% (active)
CCOC(=O)c1c(C)[nH]c(C(c2ccccc2)c2[nH]c(C)c(C(=O)OCC)c2C)c1C,-2%,65%,44%,-4%,64%,43.4%,7%,69%,66.5%,0%,86% (active),75.2% (active),-5%,80% (active),46.2%,5%,74% (active),48.8%
Cn1cc(C2=CC(=O)C=CC2=O)c2ccccc21,0%,97% (active),98.1% (active),8%,99% (active),98.6% (active),4%,98% (active),98.8% (active),-2%,98% (active),98.2% (active),-4%,97% (active),98.2% (active),2%,98% (active),98.5% (active)
CCOC(=O)[C@]12CCC[C@@]1(O)NC(=O)c1cnccc12,33%,99% (active),97.3% (active),13%,99% (active),97.7% (active),15%,98% (active),97.4% (active),-1%,7%,91.2% (active),-2%,9%,96.9% (active),0%,97% (active),97.3% (active)
